Bioassay records: PubChem BioAssay, several laboratories
Rows were chosen to be rich in hits. Some 2.4% of all compounds tested hit in one or more screens of this group.
SENP8 block-1: SENP8 (human) protease inhibition; Q96LD8; inhibition, % at 20 µM; 360,000 compounds, 0.64% hits; recombinant SENP8, Nedd8 substrate fluorescence; in the data active = inhibition mostly above about 40%, no sharp cut-off; inactive = mostly below about 27%
SENP7 block: inhibitors of human SENP7 protease; Q9BQF6; recombinant SENP7, Z-RLRGG-aminoluciferin luminescence, 40 min; inhibition, % at 5 µM; 330,000 compounds, 1.5% hits;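 active = inhibition above about 50% at the single test dose, limit read from the data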
Target sequence (Q9BQF6 706-1050 limits assumed): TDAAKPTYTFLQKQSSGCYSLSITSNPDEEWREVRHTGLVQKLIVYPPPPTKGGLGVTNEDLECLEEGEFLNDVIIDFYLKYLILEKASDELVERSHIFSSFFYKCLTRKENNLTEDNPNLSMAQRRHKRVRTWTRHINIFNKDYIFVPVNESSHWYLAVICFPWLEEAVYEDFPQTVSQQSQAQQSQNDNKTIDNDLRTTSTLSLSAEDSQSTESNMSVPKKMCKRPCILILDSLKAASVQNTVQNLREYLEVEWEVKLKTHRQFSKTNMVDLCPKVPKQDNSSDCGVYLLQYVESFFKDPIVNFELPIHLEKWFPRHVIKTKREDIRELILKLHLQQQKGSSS
SENP8 block-2: inhibitors of human SENP8 protease; AID 2540; Q96LD8; inhibition, % at 10 µM; 330,000 compounds, 1.2% hits; purified SENP8, Z-RLRGG-aminoluciferin cleavage, luminescence; in the data active = inhibition above about 50%
Platelet DG rel: modulates dense granule release in human platelets | human platelet-rich plasma, SFLLRN dense granule ATP release, luminescence | inhibition, %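 (compounds screened at 7.5 µM in platelet-rich plasma)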 | 300,000 compounds, 0.22% hits;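 active = mean replicate score, as percent of positive control, at or above 50; inconclusive = mean below 50 but at least one replicate at or above 50; inactive = mean and every replicate below 50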
SENP6 inh: inhibitors of human SENP6 protease; Q9GZR1; Recombinant SENP6 catalytic domain, aminoluciferin luminescence; inhibition, % at 10 µM; 330,000 compounds, 1.8% hits; AID 2599;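 active = inhibition above about 50% at the single tested dose, limit read from the data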
SENP8 confirm: human SENP8 inhibition, confirmed | shares compounds with SENP7 block | Recombinant SENP8, Z-RLRGG-aminoluciferin luminescence, 60 min | inhibition, % at 12.5 µM | 6,200 compounds, 40% hits;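 active = mean inhibition across replicates above about 50%, limit read from the data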
SENP6 confirm: human SENP6 inhibition, confirmed; AID 488915; shares compounds with SENP7 block; recombinant SENP6, Z-RLRGG-aminoluciferin luminescence; inhibition, % at 12.5 µM; 6,200 compounds, 58% hits
SENP7 conf: confirmation of human SENP7 protease inhibitors. shares compounds with SENP7 block. recombinant SENP7, Z-RLRGG-aminoluciferin luminescence, 40 min. inhibition, % at 12.5 µM. 6,200 compounds, 69% hits. AID 488917
Casp3 SENP sel: caspase-3 inhibition (SENP selectivity assay); shares compounds with SENP7 block; purified caspase-3, Z-DEVD-aminoluciferin luminescence, 60 min; inhibition, % at 12.5 µM; 6,200 compounds, 60% hits; AID 488918;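 active = mean inhibition above about 50%, limit read from the data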
Target sequence (P42574 28-227 limits assumed): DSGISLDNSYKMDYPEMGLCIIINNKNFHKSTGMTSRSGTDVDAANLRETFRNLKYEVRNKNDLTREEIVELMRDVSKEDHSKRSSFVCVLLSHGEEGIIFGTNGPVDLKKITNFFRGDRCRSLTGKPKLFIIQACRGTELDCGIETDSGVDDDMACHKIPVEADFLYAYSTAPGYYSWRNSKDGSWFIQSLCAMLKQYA
SENP luc ctr: interferes with luciferase luminescence in SENP counter-screen; shares compounds with SENP7 block; Pre-incubated SENP8/Z-RLRGG-aminoluciferin, luciferase luminescence interference; inhibition, % at 12.5 µM; 6,200 compounds, 39% hits;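 active = mean inhibition above about 50% when retested at one dose, limit read from the data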
Numbers stand for hits.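 The calls were made as follows, unless noted: active = mean inhibition above about 50% in the one-dose retest (limit read from the data); inactive = the rest.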

Screening O=C(O)c1cc(-c2ccc3ccccc3n2)nc2ccccc12 returned SENP8 block-1 inactive, SENP7 block inactive, SENP8 block-2 inactive, Platelet DG rel inactive and SENP6 inh inactive.
`O=C(NC(=S)Nc1nc2ccc(F)cc2s1)c1ccco1` gave SENP8 block-1 inactive, SENP7 block 62, SENP8 block-2 inactive, Platelet DG rel inactive, SENP6 inh 69, SENP8 confirm inactive, SENP6 confirm inactive, SENP7 conf inactive, Casp3 SENP sel inactive and SENP luc ctr inactive.
`CCCCc1ccc(NC(=O)c2cnccn2)cc1` gave SENP8 block-1 inactive, SENP7 block 92, SENP8 block-2 85, Platelet DG rel inactive, SENP6 inh 85, SENP8 confirm 92, SENP6 confirm 95, SENP7 conf 101, Casp3 SENP sel 86 and SENP luc ctr 58.
Cc1ccc(C)c(S(=O)(=O)C(C#N)c2nc3ccccc3nc2N2CCCC2)c1 (centres undefined) was read as SENP8 block-1 inactive, SENP7 block inactive, SENP8 block-2 64.8, Platelet DG rel inactive, SENP6 inh 70.2, SENP8 confirm inactive, SENP6 confirm inactive, SENP7 conf inactive, Casp3 SENP sel inactive and SENP luc ctr inactive.
For Cc1cccc(NC2=C(NCCO)C(=O)c3ccccc3C2=O)c1 the results were SENP8 block-1 inactive, SENP7 block inactive, SENP8 block-2 inactive, Platelet DG rel inactive and SENP6 inh inactive.
Screening O=S(=O)(Nc1nc(-c2sccc2Cl)cs1)c1cc(Cl)ccc1Cl returned SENP8 block-1 inactive, SENP7 block inactive, SENP8 block-2 inactive, Platelet DG rel inactive, SENP6 inh 74.4, SENP8 confirm inactive, SENP6 confirm inactive, SENP7 conf inactive, Casp3 SENP sel inactive and SENP luc ctr inactive.
For COc1cccc(/C=N/NC(=O)c2ccoc2C)c1 the results were SENP8 block-1 inactive, SENP7 block 88, SENP8 block-2 82, Platelet DG rel inactive, SENP6 inh 91, SENP8 confirm 89, SENP6 confirm 87, SENP7 conf 98, Casp3 SENP sel 95 and SENP luc ctr 86.
For O=c1[nH]c(=S)[nH]c2c1C(c1ccc(F)cc1)OC(CCOCc1ccccc1)C2 (centres undefined) the results were SENP8 block-1 inactive.
For Nc1nc2n(n1)C(c1cccc(Cl)c1)CC(c1ccc(F)cc1)N2 (centres undefined) the results were SENP8 block-1 inactive, SENP7 block 65, SENP8 block-2 inactive, Platelet DG rel inactive, SENP6 inh inactive, SENP8 confirm inactive, SENP6 confirm inactive, SENP7 conf inactive, Casp3 SENP sel inactive and SENP luc ctr inactive.
For Cc1cccc(-c2nc(=S)c3c(o2)CCCC3)c1 the results were SENP8 block-1 inactive, SENP7 block 72, SENP8 block-2 52, Platelet DG rel inactive, SENP6 inh 62, SENP8 confirm 52, SENP6 confirm inactive, SENP7 conf 76, Casp3 SENP sel inactive and SENP luc ctr 51.
Screening COc1ccc(-c2cc(C(=O)N3CCCC3)no2)cc1 returned SENP8 block-1 inactive, SENP7 block 53, SENP8 block-2 inactive, Platelet DG rel inactive, SENP6 inh 74, SENP8 confirm inactive, SENP6 confirm 52, SENP7 conf 86, Casp3 SENP sel 80 and SENP luc ctr inactive.
For COc1ccc(-c2noc(-c3cccnc3)n2)cc1OC the results were SENP8 block-1 inactive, SENP7 block inactive, SENP8 block-2 inactive, Platelet DG rel inactive and SENP6 inh inactive.
Screening NC(=O)CC(NC(=O)c1ccc(Br)cc1)c1ccc(N2CCCCCC2)c([N+](=O)[O-])c1 (centres undefined) returned SENP8 block-1 inactive, SENP7 block inactive, SENP8 block-2 inactive, Platelet DG rel inactive and SENP6 inh inactive.
Screening c1ccn2c(c1)nc1c2nc2ccccn21 returned SENP8 block-1 inactive, SENP7 block inactive, SENP8 block-2 inactive, Platelet DG rel inactive and SENP6 inh inactive.
`CC(C)[C@H]1C(=O)Nc2ccccc2N1C(=O)N[C@@H](Cc1ccccc1)C(=O)N[C@H](Cc1ccccc1)C(=O)O` gave SENP8 block-1 inactive, SENP7 block inactive, SENP8 block-2 inactive, Platelet DG rel inactive and SENP6 inh inactive.
Screening O=C(NCC(c1ccco1)N1CCc2ccccc2C1)c1ccc(Br)cc1 (centres undefined) returned SENP8 block-1 inactive, SENP7 block inactive, SENP8 block-2 inactive, Platelet DG rel inactive and SENP6 inh inactive.
`Nc1nc2ccccc2n1C(=O)c1ccc(F)cc1` gave SENP8 block-1 inactive, SENP7 block 94, SENP8 block-2 78, Platelet DG rel inactive, SENP6 inh 93, SENP8 confirm 60, SENP6 confirm 83, SENP7 conf 97, Casp3 SENP sel 92 and SENP luc ctr inactive.
For CCOc1[nH]n(-c2ccccc2)c(=O)c1C=Nc1ccc(C)cc1 the results were SENP8 block-1 inactive, SENP7 block inactive, SENP8 block-2 inactive, Platelet DG rel inactive and SENP6 inh inactive.
Cn1cc(Cl)c(C(=O)Nc2nc3ccc(Cl)cc3s2)n1 was read as SENP8 block-1 inactive, SENP7 block 95, SENP8 block-2 inactive, Platelet DG rel inactive, SENP6 inh 68, SENP8 confirm inactive, SENP6 confirm inactive, SENP7 conf 67, Casp3 SENP sel 55 and SENP luc ctr inactive.
`Cc1ccsc1/C=N/NC(=O)c1sccc1C` gave SENP8 block-1 inactive, SENP7 block 93, SENP8 block-2 84, Platelet DG rel inactive, SENP6 inh 88, SENP8 confirm inactive, SENP6 confirm 92, SENP7 conf 101, Casp3 SENP sel 94 and SENP luc ctr inactive.
Screening Cc1cc2sc(NC(=O)c3ccco3)nc2cc1Cl returned SENP8 block-1 inactive, SENP7 block 71, SENP8 block-2 inactive, Platelet DG rel inactive, SENP6 inh inactive, SENP8 confirm inactive, SENP6 confirm inactive, SENP7 conf inactive, Casp3 SENP sel inactive and SENP luc ctr inactive.
For CCC(C)NC(=O)c1oc2ccc(S(=O)(=O)N3CCC4(CC3)OCCO4)cc2c1C (centres undefined) the results were SENP8 block-1 inactive, SENP7 block inactive, SENP8 block-2 inactive, Platelet DG rel inactive and SENP6 inh inactive.
For O=C(Nc1ccc2c(c1)CCC2)c1ccccc1 the results were SENP8 block-1 inactive, SENP7 block 88, SENP8 block-2 82, Platelet DG rel inactive, SENP6 inh 84, SENP8 confirm 90, SENP6 confirm 89, SENP7 conf 98, Casp3 SENP sel 88 and SENP luc ctr 87.
Cc1ccc2nc(NC(=S)NC(=O)c3ccco3)sc2c1 was read as SENP8 block-1 inactive and Platelet DG rel inactive.
